Assay [1] in a line: liver-stage malaria parasite load reduction – cell-based, known kinase inhibitor set, luminescence, hepatoma host viability (AID 624392).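 Further: infected cells incubated roughly two days before readout.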 To be noted: Plasmodium liver stage in hepatoma cells, luciferase luminescence, concentration not given here; liver cell % of control: measured here: host liver cell viability; parasite % of control: stronger effect = lower value.
Assay [2] is described as follows: altered dexamethasone sensitivity, NF-kB reporter, cell-based, luciferase, IL-1B stimulus (AID 624486).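 On percent of negative control (+Dex): 100% = mean signal of vehicle control wells on the plate.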 To be noted: IL-1B + dexamethasone, luminescence; percent of negative control (+Dex): actives lie on both sides, concentration not given here; z-score: measured here: IL-1B alone, no Dex.
Assay [3] can be described thus: C. elegans survival during P. aeruginosa infection – whole organism (AID 651566).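 Further: tested at 14 µM; sign flipped so higher z means a lower ratio.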 To be noted: C. elegans killed by P. aeruginosa, survival ratio.
The nature of assay [4]: pro-inflammatory signaling induction in mouse macrophages – cell-based, murine, luminescence (AID 652131). To be noted: murine macrophage pro-inflammatory reporter, stronger effect = higher value.
Assay [5] has as its target Cellular tumor antigen p53 (Homo sapiens) (UniProt P04637). The assay can be described thus: GFP-p53 level modulators in HPV16+ cells – imaging, known kinase inhibitor set, EGFP/DsRed ratio (AID 1053116).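 Further: cells exposed to compounds for 24 h at 37 °C before reading.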 To be noted: GFP-p53 stability, stronger effect = higher value; EGFP object count: measured here: GFP-p53 positive objects count.
The nature of assay [6]: inducers of IRF3 signaling, differentiated THP-1 – cell-based, PMA-stimulated THP-1, luminescence (AID 1053176). To be noted: PMA-differentiated THP-1, IRF3 reporter luminescence; stronger effect = higher value.
Assay [7] is described as follows: MELAS cybrid and Rieske KO viability enhancers – cell-based, MELAS cybrids, Rieske KO mouse fibroblasts, CellTiter-Glo, primary screen (AID 1508586;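 active means mean z-score across replicates of 1.96 or higher in either the MELAS or the Rieske mutant cell line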;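 further: z relative to plate mean and SD of compound and empty wells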). To be noted: low glucose.
Setting [8] is: MELAS cybrid survival, CellTiter-Glo 48 h, stronger effect = higher value.
Setting [9] is: Rieske KO mouse fibroblast survival, CellTiter-Glo 72 h.

14 compounds from PubChem BioAssay can be followed below.

Calls of active or inactive are those of the source. Unless noted, how the calls were made is not given here.

Sequence of Cellular tumor antigen p53 (Homo sapiens) (P04637 whole entry, looked up): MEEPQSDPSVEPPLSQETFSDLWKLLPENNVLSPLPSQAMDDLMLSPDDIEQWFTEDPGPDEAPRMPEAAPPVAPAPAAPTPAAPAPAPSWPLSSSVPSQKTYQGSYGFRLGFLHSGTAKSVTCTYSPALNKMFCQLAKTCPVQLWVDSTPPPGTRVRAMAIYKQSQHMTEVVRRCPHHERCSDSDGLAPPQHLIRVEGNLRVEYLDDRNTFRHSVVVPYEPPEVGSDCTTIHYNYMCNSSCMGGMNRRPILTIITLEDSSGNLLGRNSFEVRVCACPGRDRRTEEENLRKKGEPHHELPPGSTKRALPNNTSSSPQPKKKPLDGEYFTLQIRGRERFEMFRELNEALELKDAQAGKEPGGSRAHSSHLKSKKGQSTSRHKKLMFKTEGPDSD

For `O=C(Nc1n[nH]c2nc(-c3ccco3)ccc12)C1CC1`, the liver cell % of control in assay [1] was determined as 201%. In addition, the parasite % of control in assay [1] was 24% (inactive). Also, the percent of negative control (+Dex) in assay [2] is 104% (inactive). Besides, the z-score was -0.105 in assay [2]; -0.7 (inactive) in assay [3]; 0.373 (inactive) in assay [4]; -0.235 (inactive) in assay [7] (setting [8]); -0.343 in assay [7] (setting [9]). Moreover, the EGFP object count in assay [5] amounted to 2. Further, the EGFP/DsRed ratio in assay [5] is 0.0203 (inactive). Further, the fraction signal in assay [6] was -0.008 (inactive).
In the case of `Cc1c2ccc(N(C)c3ccnc(Nc4cccc(S(N)(=O)=O)c4)n3)cc2nn1C`, the liver cell % of control in assay [1] came out at 94.3%. Further, in assay [1], the parasite % of control was 100% (inactive). Moreover, the percent of negative control (+Dex) in assay [2] is 94% (inactive). In addition, the z-score was 0.455 in assay [2]; 1 (inactive) in assay [3]; -0.277 (inactive) in assay [4]; -1.32 (inactive) in assay [7] (setting [8]); -0.151 in assay [7] (setting [9]). Also, the EGFP object count in assay [5] was 3.5. In addition, the EGFP/DsRed ratio in assay [5] was 0.0613 (inactive). For the same compound, the fraction signal in assay [6] is 0.0015 (inactive).
For the compound `COc1cccc(-n2cnc3c(N/N=C/c4ccncc4)ncnc32)c1`, the liver cell % of control in assay [1] was 88.9%. Moreover, the parasite % of control in assay [1] was 105% (inactive). The percent of negative control (+Dex) in assay [2] is 104% (inactive). Further, the z-score in assay [2] was 0.5; in assay [3], -1.34 (inactive); in assay [4] it was -0.055 (inactive); in assay [7] (setting [8]), 2.14 (active); in assay [7] (setting [9]), 0.0192. In addition, in assay [5], the EGFP object count stood at 1.5. Besides, the EGFP/DsRed ratio in assay [5] is 0.0324 (inactive). For the same compound, the fraction signal in assay [6] was 0.0015 (inactive).
For `CN1CCC(n2cnc(-c3ccc(F)cc3)c2-c2ccnc(Nc3ccccc3)n2)CC1`, in assay [1], the liver cell % of control turned out to be 67.1%. The parasite % of control in assay [1] is 74.5% (inactive). Moreover, the percent of negative control (+Dex) in assay [2] was 101% (inactive). The z-score in assay [2] was -0.08; in assay [3], 0.955 (inactive); in assay [4], 0.813 (inactive); in assay [7] (setting [8]), -0.528 (inactive); in assay [7] (setting [9]), -0.322. Besides, the EGFP object count in assay [5] turned out to be 3. The EGFP/DsRed ratio in assay [5] was 0.0706 (inactive). Moreover, the fraction signal in assay [6] was 0.005 (inactive).
In turn, `Cc1cccc(C2NNCC2c2ccc3ncccc3n2)n1` (centres undefined) had a liver cell % of control in assay [1] of 89.8%. In addition, the parasite % of control in assay [1] was 104% (inactive). For the same compound, the percent of negative control (+Dex) in assay [2] was 58.5% (inactive). Besides, the z-score in assay [2] is -3.81; in assay [3] it was 0.465 (inactive); in assay [4], 0.276 (inactive); in assay [7] (setting [8]), 0.0567 (inactive); in assay [7] (setting [9]) it was -0.176. Besides, the EGFP object count in assay [5] was determined as 4. The EGFP/DsRed ratio in assay [5] was 0.132 (inactive). Also, the fraction signal in assay [6] is 0.0035 (inactive).
In assay [1], `O=C(Nc1ccc(Oc2ccc3nc(NC(=O)c4ccccc4)[nH]c3c2)cc1)Nc1cc(C(F)(F)F)ccc1F` registered a liver cell % of control of 151%. Besides, the parasite % of control in assay [1] was 113% (inactive). Besides, the percent of negative control (+Dex) in assay [2] is 102% (inactive). Also, the z-score in assay [2] is 0.635; in assay [3], -0.485 (inactive); in assay [4], -1.71 (inactive); in assay [7] (setting [8]) it was 8.17 (active); in assay [7] (setting [9]), 1.84. In assay [5], the EGFP object count is 2.5. Also, the EGFP/DsRed ratio in assay [5] is 0.0378 (inactive). Also, in assay [6], the fraction signal was -0.006 (inactive).
In the case of `Cc1cccc2c(N=Nc3ccc(S(N)(=O)=O)cc3)c(O)[nH]c12`, in assay [1], the liver cell % of control was determined as 89.8%. Also, in assay [1], the parasite % of control is 131% (inactive). Moreover, in assay [2], the percent of negative control (+Dex) is 111% (inactive). The z-score in assay [2] was 1.54; in assay [3], -0.125 (inactive); in assay [4], -0.036 (inactive); in assay [7] (setting [8]) it was 0.912 (inactive); in assay [7] (setting [9]), -0.47. In addition, the EGFP object count in assay [5] was 3.5. Moreover, in assay [5], the EGFP/DsRed ratio was 0.095 (inactive). In assay [6], the fraction signal is -0.0075 (inactive).
In assay [1], `CCN(CC)S(=O)(=O)c1ccc(OC)c(Nc2ncc(-c3ccccc3)o2)c1` showed a liver cell % of control of 168%. Besides, the parasite % of control in assay [1] was 80% (inactive). Besides, the percent of negative control (+Dex) in assay [2] is 91% (inactive). Further, the z-score in assay [2] was 0.485; in assay [3], -0.36 (inactive); in assay [4], -0.177 (inactive); in assay [7] (setting [8]) it was -0.446 (inactive); in assay [7] (setting [9]), -0.197. Besides, the EGFP object count in assay [5] was determined as 3. Moreover, the EGFP/DsRed ratio in assay [5] is 0.245 (inactive). The fraction signal in assay [6] is -0.012 (inactive).
In assay [1], `COc1ccccc1-c1cc(/C=C2\C(=O)Nc3ncc(Br)cc32)cc(Br)c1O` gave a liver cell % of control of 102%. Also, the parasite % of control in assay [1] was 116% (inactive). In assay [2], the percent of negative control (+Dex) is 96% (inactive). Further, the z-score in assay [2] is -0.115; in assay [3], 0.69 (inactive); in assay [4], -0.578 (inactive); in assay [7] (setting [8]), -0.581 (inactive); in assay [7] (setting [9]), -0.341. Besides, the EGFP object count in assay [5] is 1. The EGFP/DsRed ratio in assay [5] is 0.142 (inactive). In addition, the fraction signal in assay [6] is 0.0015 (inactive).
As to `CC1=C(C(=O)Nc2cc(Cl)c3[nH]ncc3c2)C(c2ccc(C(F)(F)F)cc2)CC(=O)N1` (centres undefined), the liver cell % of control in assay [1] worked out at 106%. Further, the parasite % of control in assay [1] was 193% (inactive). Further, the percent of negative control (+Dex) in assay [2] is 73% (inactive). Further, the z-score in assay [2] is -1.52; in assay [3] it was -0.22 (inactive); in assay [4] it was -0.455 (inactive); in assay [7] (setting [8]) it was -0.0142 (inactive); in assay [7] (setting [9]), -0.416. The EGFP object count in assay [5] came to 2. In addition, the EGFP/DsRed ratio in assay [5] is 0.126 (inactive). Further, the fraction signal in assay [6] was -0.01 (inactive).
Turning to `CC(=O)NCc1cccc(C#Cc2cncnc2Nc2ccc(OCc3cccc(F)c3)c(Cl)c2)c1`, the liver cell % of control in assay [1] was 86.2%. The parasite % of control in assay [1] was 90.8% (inactive). The percent of negative control (+Dex) in assay [2] is 77% (inactive). Also, the z-score in assay [2] was -1.32; in assay [3], 0.19 (inactive); in assay [4] it was -0.99 (inactive); in assay [7] (setting [8]), 0.0992 (inactive); in assay [7] (setting [9]), -0.0459. Moreover, the EGFP object count in assay [5] came to 5.5. In addition, the EGFP/DsRed ratio in assay [5] is 0.157 (inactive). In assay [6], the fraction signal was 0.004 (inactive).
For the compound `COc1cc(N2CCN(C(C)C)CC2)ccc1Nc1nc(Nc2cccc3ncccc23)c2cc[nH]c2n1`, in assay [1], the liver cell % of control was found to be 96.4%. The parasite % of control in assay [1] was 180% (inactive). The percent of negative control (+Dex) in assay [2] was 92.5% (inactive). Moreover, the z-score is -0.235 in assay [2]; 0.32 (inactive) in assay [3]; -0.489 (inactive) in assay [4]; -1.02 (inactive) in assay [7] (setting [8]); -0.0497 in assay [7] (setting [9]). For the same compound, in assay [5], the EGFP object count came out at 1. Moreover, the EGFP/DsRed ratio in assay [5] is 0.00687 (inactive). Also, the fraction signal in assay [6] was -0.0005 (inactive).
As to `Nc1nc(-c2ccc3c(c2)/C(=C\c2cc(Br)c(O)c(Br)c2)C(=O)N3)cs1`, the liver cell % of control in assay [1] is 70.8%. The parasite % of control in assay [1] was 79.2% (inactive). The percent of negative control (+Dex) in assay [2] was 86.5% (inactive). The z-score in assay [2] was -0.23; in assay [3], 0.35 (inactive); in assay [4] it was 2.85 (inactive); in assay [7] (setting [8]), -0.944 (inactive); in assay [7] (setting [9]) it was -0.14. For the same compound, in assay [5], the EGFP object count amounted to 5.5. Besides, the EGFP/DsRed ratio in assay [5] is 0.264 (inactive). The fraction signal in assay [6] was -0.002 (inactive).
In turn, `COc1cc2c(cc1Nc1nc(Nc3cccc(F)c3C(N)=O)c3cc[nH]c3n1)N(C(=O)CN1CCN(C(C)C)CC1)CC2` came in with a liver cell % of control in assay [1] of 73.3%. Besides, the parasite % of control in assay [1] was 300% (inactive). In addition, the percent of negative control (+Dex) in assay [2] is 95.5% (inactive). In addition, the z-score is -0.34 in assay [2]; 0.095 (inactive) in assay [3]; -0.476 (inactive) in assay [4]; -0.91 (inactive) in assay [7] (setting [8]); -0.402 in assay [7] (setting [9]). In addition, the EGFP object count in assay [5] worked out at 4.5. Further, in assay [5], the EGFP/DsRed ratio was 0.201 (inactive). Further, in assay [6], the fraction signal was 0.004 (inactive).
